# Unmarked numbers belong to inactive results. Results filed as inconclusive are left out. Entries that show only a call come without a potency. Activity calls are given as the source filed them. Unless noted, the call rests on the fitted dose curve; in most records, active means well fitted curve in the direction sought with a large enough effect in the repeat runs; inconclusive means weak or mixed curves; inactive means no such curve, though single readings can be large; an effect the other way counts as inactive or inconclusive.
# How the values were obtained:
# [1] = qHTS assay to identify small molecule antagonists of the estrogen related receptor signaling pathway with the pleiotropic PPARgamma coactivator (PGC) from Tox21 10K library - cell viability counter screen (AID 1224840; active means well fitted cell-killing curve with a large enough effect in the repeat runs, not every such curve was filed as active; further: nearly all actives have a fitted effect of over 40% in size)
# Procedure, shortened: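 Compounds in DMSO, alongside positive and negative controls, were pinned onto PGC/ERR cells (2,000 per well). Exposure lasted 17.5 hours at 37 C, followed by a 30-minute CellTiter-Fluor incubation and fluorescence reading.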
# [2] = qHTS assay to identify small molecule agonists of the estrogen related receptor signaling pathway with the pleiotropic PPARgamma coactivator (PGC) from Tox21 10K library (AID 1224842); further: nearly all actives have a fitted effect of over 15% in size
# Procedure, shortened: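 PGC/ERR reporter cells (NTP line) were seeded 2,000 per well, rested 6 h at 37 C/5% CO2, then pin-dosed with compounds in DMSO for 18 h at 37 C; luciferase read by One-Glo luminescence after 30 min at room temperature.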
# [3] = target: Thyrotropin receptor (Homo sapiens) (UniProt P16473); test: qHTS assay to identify small molecule agonists of the thyroid stimulating hormone receptor (TSHR) signaling pathway (AID 1224843; calls by dose curve; further: nearly all actives have a fitted effect of over 45% in size)
# Procedure, shortened: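 TSHR-expressing HEK293 cells (800 per well) were exposed to compounds for 30 min at room temperature. cAMP was then detected by HTRF competition with cAMP-d2 and anti-cAMP cryptate, read after 1 h at room temperature. Fifteen concentrations, triplicate.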
# [4] = qHTS assay to identify small molecule agonists of the hypoxia (HIF-1) signaling pathway - cell viability counter screen (AID 1224844; calls by dose curve; further: nearly all actives have a fitted effect of over 50% in size)
# Procedure, shortened: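 Luminescent ATP content (CellTiter-Glo, 30 min, room temperature) served as the viability measure in HRE-bla ME-180 cells exposed to compounds for 17 hrs in low-serum medium (0.5% dialyzed FBS).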
# [5] = qHTS assay to identify small molecule agonists of H2AX (AID 1224845; active means well fitted activation curve with a large enough effect in the signal ratio in the repeat runs, not every such curve was filed as active; the % refers to the signal ratio)
# Procedure, shortened: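 Wild-type CHO-K1 cells plated overnight, then exposed 3 hr at 37C to compounds at 15 concentrations (0.76% DMSO). Lysed, then HTRF anti-pH2AX(S139)-cryptate/anti-H2AX-d2 detection after 24 hr at room temperature; emissions 665 and 620 nm.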
# [6] = qHTS assay to identify small molecule agonists of the hypoxia (HIF-1) signaling pathway (AID 1224846; active means well fitted activation curve with a large enough effect in the signal ratio in the repeat runs, not every such curve was filed as active; the % refers to the signal ratio)
# Procedure, shortened: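 Measured by blue/green FRET after loading CCF4-AM: beta-lactamase expressed from a hypoxia response element in ME-180 cells. Test agents were delivered in DMSO and left 17 hrs; cells had been plated 5 hrs earlier in low-serum (0.5% dialyzed FBS) medium.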
# [7] = qHTS assay to identify small molecule agonists of H2AX - cell viability counter screen (AID 1224847; calls by dose curve; further: top concentration of the series differs between compounds; nearly all actives have a fitted effect of over 30% in size)
# Procedure, shortened: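 Counter-screen for viability: CellTiter-Glo ATP luminescence read after 3 h compound treatment (15-point titration, 0.76% DMSO final) of CHO-K1 cells at 37C, with 30 min room-temperature reagent incubation.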
# [8] = qHTS assay to identify small molecule antagonists of the estrogen related receptor (ERR) signaling pathway from Tox21 library (AID 1224848); further: nearly all actives have a fitted effect of over 50% in size
# Procedure, shortened: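 Cells: ERR line, 2,000/well; 6 h preincubation 37 C/5% CO2. Cpd in DMSO via pin tool; 18 h, 37 C. ONE-Glo, 30 min RT, luminescence.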
# [9] = qHTS assay to identify small molecule agonists of the estrogen related receptor (ERR) signaling pathway from Tox21 library (AID 1224849; calls by dose curve; further: nearly all actives have a fitted effect of over 15% in size)
# Procedure, shortened: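 We plated ERR reporter cells, waited 6 h, added compounds in DMSO by pin tool and incubated them 18 h at 37 C. ONE-Glo was then added and luminescence read after 30 min.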
# [10] = qHTS RealTime-Glo MT Cell Viability Assay in HepG2 cells - 24 hour (AID 1224867); further: nearly all actives have a fitted effect of over 50% in size
# Procedure, shortened: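 Tox21 10K library screened in qHTS format on HepG2 cells carrying RealTime-Glo reagents. Compounds were added after a 5 h preincubation, and the luminescent signal from continuous culture was measured repeatedly during 40 h treatment.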
# [11] = qHTS RealTime-Glo MT Cell Viability Assay in HEK293 cells - 32 hour (AID 1224868); further: nearly all actives have a fitted effect of over 50% in size; further: potency means the concentration at half of the fitted maximal effect
# Procedure, shortened: (§1)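 Luminescence generated by NanoLuc from substrate produced by living HEK293 cells served as the viability signal. Each value reflects the reading at its stated time point during continuous 40 h compound exposure at 37 C.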
# [12] = qHTS RealTime-Glo MT Cell Viability Assay in HepG2 cells - 40 hour (AID 1224870); further: nearly all actives have a fitted effect of over 50% in size
# Procedure, shortened: (§2)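 HepG2 cells mixed with RealTime-Glo MT reagents (NanoLuc plus cell-permeant prosubstrate) were seeded at 600 cells/well, incubated 5 h at 37 C/5% CO2, then pinned with compounds in DMSO; nonlytic luminescence tracked viability during 40 h treatment.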
# [13] = A CellTox Green Cytotoxicity Assay to monitor cytotoxicity in HEK293 cells - 40 hour (AID 1224871); further: nearly all actives have a fitted effect of over 45% in size
# Procedure, shortened: (§3)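 Each value comes from one timepoint of a single continuous run in which HEK293 cells with CellTox Green were exposed to compound for up to 40 h at 37 C, dye fluorescence rising with cell death.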
# [14] = qHTS RealTime-Glo MT Cell Viability Assay in HEK293 cells - 16 hour (AID 1224872)
# Procedure, shortened: as §1
# [15] = qHTS RealTime-Glo MT Cell Viability Assay in HEK293 cells - 40 hour (AID 1224874); conditions: RealTime-Glo luminescence; max response: stronger effect = lower value; further: nearly all actives have a fitted effect of over 50% in size; further: potency means the concentration at half of the fitted maximal effect
# Procedure, shortened: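 qHTS format; HEK293 cells with NanoLuc/prosubstrate reagent, 37 C/5% CO2 for 5 h pre-dosing; compounds 23 nL in DMSO; luminescence at each time point reflects viable cells.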
# [16] = A CellTox Green Cytotoxicity Assay to monitor cytotoxicity in HEK293 cells - 24 hour (AID 1224875); further: series mostly up to about 77 µM; nearly all actives have a fitted effect of over 45% in size
# Procedure, shortened: as §3
# [17] = A CellTox Green Cytotoxicity Assay to monitor cytotoxicity in HEK293 cells - 0 hour (AID 1224869); further: nearly all actives have a fitted effect of over 50% in size
# Procedure, shortened: as §3
# [18] = qHTS RealTime-Glo MT Cell Viability Assay in HepG2 cells - 8 hour (AID 1224873); further: nearly all actives have a fitted effect of over 55% in size
# Procedure, shortened: as §2
# [19] = qHTS assay to identify small molecule antagonists of the estrogen related receptor signaling pathway with the pleiotropic PPARgamma coactivator (PGC) from Tox21 10K library (AID 1224841; call rule not given here)
# Procedure, shortened: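 Compound exposure ran 18 hours at 37 C in PGC/ERR cells (2,000/well) that had first rested 6 hours in a 37 C/5% CO2 incubator. Luciferase activity was then detected with One-Glo after a 30-minute room-temperature step.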
# Chain of Thyrotropin receptor (Homo sapiens) (P16473 whole entry, looked up): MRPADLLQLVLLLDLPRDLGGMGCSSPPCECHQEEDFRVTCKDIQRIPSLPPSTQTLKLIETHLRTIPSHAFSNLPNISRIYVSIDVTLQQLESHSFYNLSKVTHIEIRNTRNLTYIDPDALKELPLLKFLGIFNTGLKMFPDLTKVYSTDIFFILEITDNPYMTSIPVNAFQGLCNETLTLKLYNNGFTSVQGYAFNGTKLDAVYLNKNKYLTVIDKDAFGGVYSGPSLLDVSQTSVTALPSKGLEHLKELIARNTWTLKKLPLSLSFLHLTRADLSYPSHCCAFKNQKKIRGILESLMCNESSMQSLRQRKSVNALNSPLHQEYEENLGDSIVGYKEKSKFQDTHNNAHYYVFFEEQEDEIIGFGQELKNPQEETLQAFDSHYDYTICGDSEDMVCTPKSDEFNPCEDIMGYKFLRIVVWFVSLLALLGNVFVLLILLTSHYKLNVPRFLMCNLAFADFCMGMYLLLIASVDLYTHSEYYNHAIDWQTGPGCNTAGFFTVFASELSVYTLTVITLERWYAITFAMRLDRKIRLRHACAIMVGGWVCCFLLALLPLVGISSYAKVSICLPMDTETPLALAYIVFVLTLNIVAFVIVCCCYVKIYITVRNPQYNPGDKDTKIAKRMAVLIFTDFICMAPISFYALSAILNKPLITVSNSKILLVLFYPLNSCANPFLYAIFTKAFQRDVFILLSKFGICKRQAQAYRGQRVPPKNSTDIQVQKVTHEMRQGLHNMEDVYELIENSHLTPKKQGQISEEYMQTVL
SMILES,outcome [1],outcome [2],outcome [3],outcome [4],outcome [5],outcome [6],Potency [7],Potency [8],outcome [9],outcome [10],Potency [11],outcome [12],Potency [13],Potency [14],max response [15] [%],Potency [16],Potency [17],outcome [18],Potency [15],Potency [19]
CCc1nccnc1C,inactive,inactive,inactive,inactive,inactive,inactive,inactive,inactive,inactive,inactive,inactive,inactive,inactive,inactive,6.93,inactive,–,–,–,–
C[C@H](CCC(=O)NCC(=O)O)[C@H]1CC[C@H]2[C@@H]3[C@H](O)C[C@@H]4C[C@H](O)CC[C@]4(C)[C@H]3C[C@H](O)[C@]12C,inactive,inactive,inactive,inactive,inactive,–,inactive,inactive,inactive,inactive,9.49 µM (active),inactive,inactive,–,–,inactive,inactive,inactive,9.49 µM (active),–
CCCCCN(CCCOC)C(=O)C(CCC(=O)O)NC(=O)c1ccc(Cl)c(Cl)c1 (stereo unspecified),inactive,inactive,–,inactive,inactive,inactive,inactive,inactive,inactive,inactive,inactive,inactive,inactive,–,-0.0123,inactive,inactive,inactive,–,–
CC(=O)Nc1ccc(C)cc1,inactive,inactive,–,inactive,inactive,inactive,inactive,inactive,inactive,–,inactive,inactive,inactive,–,-5.67,inactive,inactive,inactive,–,–
C[CH2][Ge]([Cl])([CH2]C)[CH2]C,inactive,inactive,inactive,inactive,inactive,inactive,inactive,inactive,inactive,inactive,inactive,inactive,inactive,inactive,1.99,inactive,inactive,inactive,–,–
CC1CCC(C(C)(C)S)C(=O)C1 (stereo unspecified),inactive,inactive,–,inactive,inactive,inactive,inactive,inactive,inactive,inactive,3.09 µM (active),inactive,inactive,–,–,inactive,inactive,inactive,3.09 µM (active),–
Cc1ncc([N+](=O)[O-])n1CC(O)CCl (stereo unspecified),inactive,inactive,inactive,inactive,inactive,inactive,–,inactive,inactive,inactive,inactive,inactive,inactive,inactive,3.64,inactive,inactive,inactive,–,–
C=CCOc1c(Br)cc(Br)cc1Br,inactive,inactive,–,inactive,inactive,inactive,inactive,inactive,inactive,inactive,inactive,inactive,inactive,inactive,2.02,inactive,–,inactive,–,–
CCCOCCOCCOCCO,inactive,inactive,–,inactive,inactive,inactive,inactive,inactive,inactive,inactive,inactive,inactive,inactive,–,-22.3,inactive,inactive,inactive,–,–
Cc1ccccc1OCC1CO1 (stereo unspecified),inactive,inactive,–,inactive,inactive,inactive,inactive,inactive,inactive,inactive,inactive,inactive,inactive,–,-1.66,inactive,inactive,inactive,–,inactive
O=C(Oc1ccccc1C(=O)O)c1ccccc1O,inactive,inactive,inactive,inactive,inactive,inactive,inactive,inactive,inactive,inactive,inactive,inactive,inactive,inactive,4.65,inactive,–,–,–,–
CC(C)COC(=O)COc1ccc(Cl)cc1Cl,inactive,inactive,–,inactive,inactive,inactive,inactive,inactive,inactive,inactive,inactive,inactive,inactive,inactive,6.46,inactive,inactive,inactive,–,–
CNCc1ccccc1,inactive,inactive,–,inactive,inactive,inactive,inactive,inactive,inactive,inactive,inactive,inactive,inactive,inactive,-3.32,inactive,inactive,inactive,–,inactive
CCS(=O)(=O)CCn1c([N+](=O)[O-])cnc1C,inactive,inactive,inactive,inactive,inactive,–,inactive,inactive,inactive,inactive,inactive,inactive,inactive,inactive,-0.732,inactive,inactive,inactive,–,–

# — PubChem BioAssay (Tox21)
